Cy5 interf NS3h = counter-screen for HCV NS3 helicase inhibitors: fluorescence interference | Cy5-dT15 DNA with NS3h; actives lie on both sides; signal over control mean, under 1 quenches | fluorescence interference ratio at 100 µM | 6% of 16,000 active | AID 720488;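 active means compound fluorescence over control fluorescence at most 0.8, a quencher, or at least a set upper limit, an enhancer; inactive means ratio between 0.8 and the set upper limit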
NS3h inh CB = hepatitis C NS3 helicase inhibition, primary screen; AID 687043; inhibition, % at 100 µM; NS3h Cy5-dT15 DNA binding, fluorescence polarization; 1.6% of 16,000 active;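 active means inhibition above the average over every tested compound plus 3 SD, cut at about 40% in these data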
An asterisk follows results filed as active. Rows were chosen to be rich in hits. Some 6.8% of all compounds tested hit in one or more screens of this group.

SMILES | Cy5 interf NS3h | NS3h inh CB
O=Nc1c(O)c2ccccc2c2ccc([N+](=O)[O-])cc12 | 0.954 | 15.2
O=C1c2cccc3cccc(c23)C(=O)N1/N=C\c1ccc(Br)cc1 | 0.858 | -53.1
CN(CCOC(=O)C(C)(c1ccccc1)c1ccccc1)C(C)(C)C | 0.755* | 5.9
CCOc1cccc(C(=O)Nc2nnc(-c3cccc(OCC)c3)s2)c1 | 1.06 | -7.3
CN(C)CCNC(=O)c1ccc(Br)cc1 | 1.12 | 3.4
COc1ccc(-c2nc(-c3ccc(O)cc3)[nH]c2-c2ccc(OC)cc2)cc1 | 0.727* | 7.1
CCOc1ccc(NC(=O)C(=O)Nc2cccc(C(F)(F)F)c2)cc1 | 0.98 | -3.6
COc1cc(NC(=O)c2ccccc2C)c(Cl)cc1NC(=O)c1ccccc1 | 1.08 | -5.0
Cc1nc(=O)c(-c2ccccc2)c(C)n1-c1ccc(OCC(=O)O)cc1 | 1.09 | -3.7
O=c1/c(=C/c2ccc(-c3ccccc3Cl)o2)sc2nc3ccccc3n12 | 1.03 | 6.8
CC1=NN(c2cccc(C(=O)O)c2)C(=O)/C1=C\c1ccc(-c2cc([N+](=O)[O-])ccc2C)o1 | 0.971 | 8.1
Cc1ccc(N=C2NC(=O)/C(=C/c3ccc(O)cc3)S2)cc1C | 0.938 | -3.9
Cc1cc([N+](=O)[O-])ccc1NC(=O)c1ccccc1 | 1.04 | -18.7
Cc1c(C)c2ccc(OCC(=O)C(C)(C)C)cc2oc1=O | 0.951 | 10.6
COc1cc(C(=O)Oc2ccc3c(C)cc(=O)oc3c2C(C)=O)cc(OC)c1OC | 1.15 | 11.8
COC(=O)c1ccc(OCC(O)CN(C)C)cc1 (centres undefined) | 0.763* | 10.5
COc1ccc2nc(SCC(=O)Nc3ccccc3)[nH]c2c1 | 0.948 | 4.0
CC(C)N(C(=O)c1ccc(C(=O)Nc2ccc(Nc3ccccc3)cc2)cc1)C(C)C | 0.697* | 17.0
Cc1ccc2oc(-c3cccc(N)c3C)nc2c1 | 0.56* | 8.7
O=C(CCN1C(=O)/C(=C\c2cccs2)SC1=S)Nc1cccc(C(F)(F)F)c1 | 1.06 | 5.1
CN(Cc1ccccc1)C(=O)c1nn2c(C(F)(F)F)cc(-c3ccccc3)nc2c1Cl | 0.61* | 7.7
Cn1c(-c2nc3ccccc3n2C)nc2ccccc21 | 0.939 | 5.0
CCOC(=O)c1ccc(N2NC(=O)/C(=C/c3cc(Br)ccc3O)C2=O)cc1 | 0.685* | -13.7
CCOc1ccccc1NC(=O)CN(c1ccc(C)cc1)S(=O)(=O)c1ccc(OC)c(OC)c1 | 0.965 | 15.4
COC(=O)c1c(NC(=O)Nc2ccc(Cl)c(Cl)c2)sc2c1CCC2 | 1.2* | -7.3
SMILES | Cy5 interf NS3h | NS3h inh CB
COC(=O)c1cccc(N2C(=O)c3ccc(Oc4ccc(NC(C)=O)cc4)cc3C2=O)c1 | 1.27* | -25.3
CCOC(=O)c1c(NC(=O)/C=C\C(=O)O)sc(C(=O)Nc2ccccc2)c1C | 0.942 | 19.1
O=C1N=c2ccccc2=C1c1sc(Nc2ccc(O)cc2)nc1O | 0.631* | 11.1
O=C(COc1cccc2ccccc12)Nc1ccc2c(c1)OCCO2 | 0.682* | 25.8
COc1ccc(Cl)cc1NC(=O)CN(c1ccc(C)cc1)S(=O)(=O)c1ccc(OC)c(OC)c1 | 1.03 | 11.8
CCOc1c(/C=C2\C(=O)NN(c3ccccc3)C2=O)cccc1OC | 1.03 | 9.7
COC(=O)c1cc(C(=O)Nc2nc3ccccc3s2)cc([N+](=O)[O-])c1 | 0.534* | -6.3
COc1ccc(N(CC(=O)NC(C)(C)C)S(=O)(=O)c2ccc(C)cc2)cc1OC | 0.938 | 0.3
COc1ccc(-n2c(C)ccc2C)c(N)c1 | 0.918 | 6.3
O=[N+]([O-])c1ccc(-c2cc(-c3ccc(I)cc3)n[nH]2)cc1 | 1.2* | 4.5
O=C1/C(=C\Nc2cc(Cl)ccc2O)CCc2ccccc21 | 1.05 | 30.8
COc1cc(OC)c([N+](=O)[O-])cc1/C=C(/C#N)C(=O)Nc1ccc(F)cc1 | 0.904 | 1.4
O=C(O)COc1ccc(N2C(=O)c3c(Cl)c(Cl)c(Cl)c(Cl)c3C2=O)cc1 | 0.953 | 9.6
CCN(CC)c1ccc(C=Nc2ccc(S(N)(=O)=O)cc2)c(O)c1 | 1.02 | 8.6
COCCOC(=O)c1c(C)oc2ccc(OCc3cccc(Cl)c3)cc12 | 0.793* | 8.8
COc1cc(C(=O)N2CCN(c3cccc(Cl)c3)CC2)c([N+](=O)[O-])cc1OC | 0.673* | 18.6
O=C(CCN1C(=O)c2ccccc2C1=O)Nc1ccccc1C(=O)N1CCCC1 | 0.702* | 3.1
COC(=O)CN(c1ccc(C)cc1)S(=O)(=O)c1ccccc1 | 0.992 | 5.2
COC(=O)c1ccc(COc2ccc3c(-c4ccccc4)cc(=O)oc3c2)cc1 | 0.957 | 10.6
COc1ccc(N(CC(=O)Nc2ccc(Br)cc2)S(=O)(=O)c2ccc(OC)c(OC)c2)cc1 | 0.699* | 9.6
O=S(=O)(Nc1ccc(O)c2ccccc12)c1cc(Cl)ccc1Cl | 0.898 | 12.8
O=C(Nc1ccc(S(=O)(=O)N2CCCCCC2)cc1)C(F)(F)F | 0.766* | 14.0
COc1ccccc1NC(=O)/C(=C/c1ccccc1)c1ccccc1 | 1.07 | 1.2
COc1cc(C=O)cc(Br)c1OCc1ccccc1Cl | 1.02 | 8.2
CC1=C(C(=O)Nc2ccc(C)c(Cl)c2)C(c2cccc([N+](=O)[O-])c2)NC(=O)N1 (centres undefined) | 0.899 | 1.4
SMILES | Cy5 interf NS3h | NS3h inh CB
CCOc1cc(/C=C2/SC(=S)N(C)C2=O)cc(Cl)c1OCCOc1ccccc1C | 1.05 | 5.3
C=CCN1C(=O)/C(=C/c2cccc(Br)c2)SC1=S | 0.939 | 0.4
CS(=O)(=O)c1ccc2nc(NC(=O)c3ccccc3)sc2c1 | 1.13 | 12.6
Cc1ccc(-c2cc(C(F)(F)F)n3ncc(C(=O)N(C)Cc4ccccc4)c3n2)cc1 | 0.615* | 8.7
Cc1cccc(C)c1NC(=O)/C=C/c1ccc2c(c1)OCO2 | 0.944 | 23.4
CS(=O)(=O)N1CCN(C(=O)COc2ccccc2)CC1 | 1.06 | 4.7
Cc1ccc(S(=O)(=O)N=C2C=C(Cl)C(=O)C(Br)=C2)cc1 | 0.606* | 33.7
O=c1oc(-c2ccc(Cl)cc2Cl)nc2ccccc12 | 1.15 | 7.3
O=C(CSc1ncn(-c2ccccc2)n1)c1ccc(Br)cc1 | 0.987 | 3.7
COc1cc(NC(=O)C(F)(F)F)c(Cl)cc1NC(=O)c1ccccc1 | 0.932 | 42.7*
O=C(CSc1nc2ccccc2c(=O)n1-c1ccccc1)Nc1ccccc1Cl | 1.01 | 15.0
O=C1c2cccc3cccc(c23)C(=O)N1/N=C\c1cccc([N+](=O)[O-])c1 | 0.742* | -8.2
O=C1NN(c2ccccc2)C(=O)/C1=C/c1cccn1-c1ccc([N+](=O)[O-])cc1 | 0.607* | 29.9
COc1ccc(OC)c(/C=C(\C#N)c2ccc(Cl)cc2)c1 | 1.01 | 19.3
CC1=C(C(=O)Nc2cccc(Cl)c2C)C(c2cccs2)NC(=O)N1 (centres undefined) | 0.977 | 0.3
O=C(O)CC(C(=O)O)c1c[nH]c2ccccc12 (centres undefined) | 1.06 | -5.2
O=C(O)CCCC(=O)Nc1ccccc1 | 0.891 | -8.6
CC1=C(C#N)C(c2ccccc2C(F)(F)F)C2=C(CCCC2=O)N1 (centres undefined) | 1.09 | 23.2
O=C(c1nn2c(c1Cl)NC(c1ccccc1)CC2C(F)(F)F)N1CCN(c2ccc(F)cc2)CC1 (centres undefined) | 0.99 | 28.4
COC(=O)C(C)CNCc1ccccc1 (centres undefined) | 1.04 | 3.7
